HepG2 tox: qHTS for Inhibitors of TGF-b: Cytotox Counterscreen | HepG2 CAGA-GFP viability, ATP luminescence, 18 h | Potency, µM (doses to about 46.1 µM), without a hit: at the top dose activity change, negative = cytotoxicity, most hits filed as cytotoxic | 0.76% of 410,000 active | AID 588856, 2011
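HepG2 CAGA-GFP cells (1000/well, DMEM with 1% FBS) received compound, then TGF-beta at 500 pg/mL final, and were incubated 18 hours at 37 degrees C. Viability was read by CellTiter-Glo luminescence. Media-only wells were set as complete cell-killing and DMSO as no toxicity.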
TGFb inhibitor: qHTS for Inhibitors of TGF-b; Potency, µM (titrated, usually from 46.1 µM), for the others: at the highest dose activity, negative = inhibition, hits mostly inhibitors; AID 588855, 2011; 1.2% of 410,000 active; HepG2 CAGA-GFP TGF-b/SMAD3 reporter, GFP fluorescence, 18 h; TGF-beta stimulated, 500 pg/mL final; note: % is set by controls: 0 for no effect and ±100 for the full control effect; nearly all actives have a fitted effect of over 65% in size
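HEPG2 CAGA-GFP reporter cells (1000/well, DMEM with 1% FBS) received compounds, then recombinant TGF-beta at 500 pg/mL final for 18 hours at 37 degrees C. Per-cell GFP summed per well was normalised to unstimulated and stimulated DMSO controls before curve fitting.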
TDP1 cell noCPT: qHTS for Inhibitors of human tyrosyl-DNA phosphodiesterase 1 (TDP1): qHTS in cells in absence of CPT. Potency, µM (highest dose often 46.2 µM), for inactives: at the highest dose activity change, negative = growth inhibition, actives largely listed as inhibitors. DT40 Tdp1-/- hTDP1 cells, no CPT, ATP luminescence, 48 h. AID 686978, 2013. 15% of 420,000 active; note: % is set by controls: 0 for no effect and ±100 for the full control effect; nearly all actives have a fitted effect of over 55% in size
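Growth kinetics read by CellTiter-Glo luminescence after ≥48 hr at 37 °C. Cells: DT40 Tdp1-/- stably carrying human TDP1, 400 per well, compound exposure in the absence of CPT (DMSO vehicle).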
ATXN viability: Viability Counterscreen for Primary qHTS for Inhibitors of ATXN expression. 0.49% of 400,000 active. S2 cells (HEK-293 line with an ATXN2-luciferase reporter) viability, CellTiter-Fluor protease fluorescence, 24 h. Potency, µM (doses to about 56.7 µM), most hits filed as cytotoxic; note: nearly all actives have a fitted effect of over 40% in size
ATXN2 expr inh: Primary qHTS for Inhibitors of ATXN expression; 0.72% of 360,000 active; Potency, µM (highest dose often 57 µM), inactives show at the top dose activity change, negative = inhibition, usual class: inhibitors; HEK-293 ATXN2-luciferase reporter, luminescence, 24 h; note: % is set by controls: 0 for no effect and ±100 for the full control effect; nearly all actives have a fitted effect of over 55% in size
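ATXN2-luciferase reporter cells (luciferase flanked by upstream and downstream ATXN2 gene portions) were treated 24 h at 37 °C with compounds at up to 57 uM. SteadyGlo luminescence gave expression; GF-AFC fluorescence gave viability.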
TDP1 cell CPT: qHTS for Inhibitors of human tyrosyl-DNA phosphodiesterase 1 (TDP1): qHTS in cells in presence of CPT; chicken DT40 Tdp1-/-;hTDP1 cells + 20 nM CPT, ATP luminescence, 48 h; Potency, µM (top dose mostly 46.2 µM), for the others: at the highest dose activity change, negative = growth inhibition, most hits filed as inhibitors; 12% of 420,000 active; AID 686979, 2013; note: % is set by controls: 0 for no effect and ±100 for the full control effect; nearly all actives have a fitted effect of over 55% in size
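Cell growth measured by CellTiter-Glo luminescence after a minimum 48 h, 37 C compound exposure with 20 nM CPT in Tdp1-knockout DT40 cells stably expressing hTDP1, seeded 400/well; qHTS titration format.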
Starred values were filed as active, the others as inactive; i = inactive; u = inconclusive; x = no result shown; [ ] = another dose, or the depositor's remark. Shown are actives, neighbours in structure and some others; about 17% of the full set was active somewhere. Calls come from the whole dose curve; as a rule, active = well fitted curve in the direction sought with a large enough effect; inconclusive = small, poorly fitted or top-dose-only effect, or another doubt; inactive = no such curve, though single readings can be large; an effect the other way counts as inactive or inconclusive. Potency is the fitted concentration of half-maximal effect.

SMILES | HepG2 tox | TGFb inhibitor | TDP1 cell noCPT | ATXN viability | ATXN2 expr inh | TDP1 cell CPT
CCCCS(=O)(=O)Nc1ccc(Cc2ccncc2)cc1 | -15% | u | -16% | i | -13% | -28%
Cc1ccc(-c2nc3ccccc3o2)cc1NC(=O)c1cccc2c(Cl)cccc12 | -25% | 2% | -23% | i | 9% | u
CC(C)(C)NC(=S)N1CCC(C(=O)c2ccc(Cl)cc2)CC1 | -6% | 0% | -2% | u | -19% | -11%
CC(=O)Nc1ccc(OC(=O)c2ccc(Br)c([N+](=O)[O-])c2)cc1 | -18% | -28% | -27% | i | -18% | -25%
CC(=O)N1N=C(c2ccc(NS(=O)(=O)c3ccccc3)cc2)CC1c1ccco1 (centres undefined) | -24% | u | 2.3µM* | i | u | 2.6µM*
CCCCNC(C(=O)Nc1ccc(Cl)c([N+](=O)[O-])c1)c1ccccc1 (centres undefined) | -20% | u | 21µM* | i | -2% | u
CCC(c1nnnn1Cc1ccco1)N(CCc1ccccc1)Cc1cc2cc(C)ccc2[nH]c1=O (centres undefined) | 5% | u | u | x | u | 21µM*
Cc1cc(Cl)c2oc(C(=O)N3CCN(C(=O)c4ccco4)CC3)c(C)c2c1 | -6% | 19% | u | i | 37% | 16µM*
CO/N=C(\C(=O)N[C@@H]1C(=O)N2C(C(=O)O)=C(CSC(=O)c3ccco3)CS[C@H]12)c1csc(N)n1 | x | x | -12% | x | x | 20%
O=C(O)C[C@H](O)C[C@H](O)/C=C/c1c(C2CC2)nc2ccccc2c1-c1ccc(F)cc1 | x | x | 1.9µM* | x | x | 2.7µM*
COc1ccc(-c2c(C#N)c(SCC(=O)Nc3ccc(Br)cc3)nc(C)c2C(=O)Nc2ccccc2)cc1 | -4% | 0% | 16% | u | 0% | 12%
CN(C)CCN(C(=O)CCc1ccccc1)c1nc2c(F)cc(F)cc2s1 | -19% | -9% | -20% | i | x | -10%
COc1ccc(CN(C(=O)c2nsc(Cl)c2Cl)C(C(=O)NC2CCCC2)c2ccc(C)cc2)cc1 (centres undefined) | 13% | u | 15µM* | i | -19%[11.3 µM] | 12µM*
COc1ccc(NC(=O)Cc2coc3cc(C)c(C(C)C)cc23)cc1S(=O)(=O)N1CCOCC1 | 1% | u | 12µM* | i | -10% | 12µM*
Cc1ccc(C2=NN(C(=O)CSc3nc4ncc(Cl)cc4[nH]3)C(c3ccco3)C2)cc1 (centres undefined) | 8% | 5% | -3% | i | x | 16%
CCC(C)NC(=O)CSc1nc2cc3c(cc2c(=O)n1CCCC(=O)NCc1ccc2c(c1)OCO2)OCO3 (centres undefined) | -16% | -13% | 2% | x | x | -11%
Cc1cc(C)cc(-n2c(O)c(C=NC3CCS(=O)(=O)C3)c3ccccc3c2=O)c1 (centres undefined) | -18% | 11% | u | i | -10% | 16µM*
COc1ccc(-c2ccc3[nH]c4c(c3c2)CCN2C(=O)[C@@H]([C@H](C)O)[C@@H](N(C)C(=O)Nc3ccccc3)C[C@@H]42)cc1 | -103% | u | 6.5µM* | u | u | 13µM*
CCC1C(=O)NCCN1Cc1ccc2c(c1)CN(Cc1cccc(OC)c1OC)CCO2 (centres undefined) | x | x | -19% | i | x | 0.73µM*
COc1ccccc1C(=O)NCCOc1ccc(C(C)(C)C)cc1 | -34% | -19% | 21µM* | i | x | u
COc1cc(OC)cc(C(=O)N[C@H](C(=O)NC2CCCc3ccccc32)C(C)C)c1 (some centres undefined) | 5% | 0% | 16µM* | i | 5% | u
Cc1ccccc1NC(=S)N/N=C/c1ccc(O)cc1O | -4% | -21% | 9.2µM* | u | u | 10µM*
O=C(Nc1ccc2nn(-c3ccccc3)nc2c1)c1cccnc1 | -23% | -7% | 16µM* | i | 41% | u
